# Source: PubChem BioAssay (NCATS)
# Results filed as inconclusive are left out. Unmarked numbers belong to inactive results. Activity calls are given as the source filed them. Calls come from the whole dose curve; as a rule, active = well fitted inhibition curve with a large enough effect in the repeat runs; inconclusive = weak or mixed curves; inactive = no such curve, though single readings can be large or run the other way.
# Biological target: Cytochrome P450 2C9 (Homo sapiens) (UniProt P11712)
# Sequence (P11712 whole entry, looked up): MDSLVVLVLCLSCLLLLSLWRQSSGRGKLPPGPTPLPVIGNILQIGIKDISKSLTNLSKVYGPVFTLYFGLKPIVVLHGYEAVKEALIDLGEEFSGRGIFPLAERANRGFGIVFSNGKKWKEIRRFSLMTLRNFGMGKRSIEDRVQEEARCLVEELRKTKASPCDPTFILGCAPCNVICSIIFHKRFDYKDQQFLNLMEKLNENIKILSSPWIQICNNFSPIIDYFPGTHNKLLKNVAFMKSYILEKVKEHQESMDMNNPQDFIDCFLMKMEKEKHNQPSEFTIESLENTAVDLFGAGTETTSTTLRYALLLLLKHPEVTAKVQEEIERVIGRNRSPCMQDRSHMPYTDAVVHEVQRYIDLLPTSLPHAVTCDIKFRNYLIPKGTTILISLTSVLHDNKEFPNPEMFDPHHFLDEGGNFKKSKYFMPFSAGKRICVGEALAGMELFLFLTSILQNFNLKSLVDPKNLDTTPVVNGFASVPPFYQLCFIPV
# Test: Cytochrome P450 family 2 subfamily C member 9 (CYP2C9) small molecule antagonists: luciferase biochemical (cell-free) qHTS assay (AID 1645842); note: nearly all actives have a fitted effect of over 55% in size
# Conditions: P450-Glo CYP2C9 enzyme assay, luciferin luminescence; series mostly up to 57.4 µM; activity change, negative = inhibition: at the top concentration
# Outline: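 Luminescence, after 20 min with luciferin detection reagent, reflected CYP2C9 turnover during a 1 h NADPH-driven reaction at 37C. Enzyme-substrate mix contained 0.4% bovine serum albumin and was preincubated with compound 10 min at room temperature.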
# % is set by controls: 0 for no effect and ±100 for the full control effect; potency is the fitted concentration of half-maximal effect.
Compound,"activity change, negative = inhibition",Potency
CCCCNC(=O)NS(=O)(=O)c1ccc(N)cc1,0.24%,
CCN(CC)CCOC(=O)C1(c2ccccc2)CCCC1,7.82%,
O=C(O)c1ccc(S(=O)(=O)N(Cl)Cl)cc1,1.59%,
CC(=O)Nc1ccc(OC(=O)c2ccccc2OC(C)=O)cc1,7.9%,
C[N+]12CCC(CC1)C(OC(=O)C(O)(c1ccccc1)c1ccccc1)C2 (stereo unspecified),1.23%,
COc1cc(NS(=O)(=O)c2ccc(N)cc2)ncn1,1.98%,
C[C@@H](O)[C@H]1C(=O)N2C(C(=O)O)=C([C@H]3CCCO3)S[C@H]12,5.51%,
CCCCCCCCOc1ccc(C(=O)c2ccccc2)c(O)c1,-22.5%,
CCCc1ncc(C[n+]2ccccc2C)c(N)n1,-3.3%,
CC(=O)N[C@@H](CCC(=O)O)C(=O)O,17.2%,
CCN1CCN(C(=O)N[C@@H](C(=O)N[C@@H]2C(=O)N3C(C(=O)O)=C(CSc4nnnn4C)CS[C@H]23)c2ccc(O)cc2)C(=O)C1=O,0.597%,
N#CCC(=O)NN,4.78%,
CC(C)Nc1cccnc1N1CCN(C(=O)c2cc3cc(NS(C)(=O)=O)ccc3[nH]2)CC1,,1.95 µM (active)
Cc1ccc(S(=O)(=O)NC(=O)NC2CCCC2)cc1,-12.2%,
Nc1ccc(C(=O)NCC(=O)O)cc1,8.59%,
O=[N+]([O-])c1ccc(/C=N\O)o1,1.01%,
CCCN(CCC)S(=O)(=O)c1ccc(C(=O)O)cc1,0.821%,
O=C(O)P(=O)(O)O,7.37%,

Compound,"activity change, negative = inhibition",Potency
CC1CCc2c(N3CCC(O)CC3)c(F)cc3c(=O)c(C(=O)O)cn1c23 (stereo unspecified),-8.1%,
C/C=C/c1ccc(O)c(OC)c1,,2.19 µM (active)
Cc1cccc(C)c1NC(=O)c1ccccc1C(=O)O,13.3%,
CCOc1ccccc1OCCN[C@H](C)Cc1ccc(OC)c(S(N)(=O)=O)c1,11.8%,
CCN(CC)CCOC(=O)C(Cc1cccc2ccccc12)CC1CCCO1 (stereo unspecified),,inactive
CN1CCN(C2=Nc3ccccc3Sc3ccc(Cl)cc32)CC1,-27.1%,
O=C(CCN1CCN2CCCC2C1)N1c2ccccc2Sc2ccc(Cl)cc21 (stereo unspecified),8.73% [at 23.9 µM],
NC1CCN(c2nc3c(cc2F)c(=O)c(C(=O)O)cn3-c2ccc(F)cc2F)C1 (stereo unspecified),2.06%,
FC(F)(F)C(F)(F)C(F)(F)C(F)(F)C(F)(F)C(F)(F)C(F)(F)C(F)(F)Br,15.5%,
Cc1cc(C)cc(OCC2CNC(=O)O2)c1 (stereo unspecified),5.27%,
CCOc1ccccc1C(N)=O,7.14%,
O=C(Nc1ncc([N+](=O)[O-])s1)c1cccs1,,9.77 µM (active)
O=C(O)Cc1csc(-c2ccc(Cl)cc2)n1,-2.54%,
CCOC(=O)[C@@](C)(N)Cc1ccc(O)c(O)c1,-1.46%,
O=C(Nc1ccc([N+](=O)[O-])cc1)Nc1ccc([N+](=O)[O-])cc1,0.0512%,
CC(=O)Nc1ccc(CC(=O)O)cc1,14.1%,
CC(=O)Oc1ccc(C)cc1,11.9%,
CCCCNc1ccc(C(=O)OCCOCCOCCOCCOCCOCCOCCOCCOCCOC)cc1,,6.92 µM (active)
